The values that follow come from PubChem BioAssay.

Assay [1] in a line: inhibitors of TNFa-induced NFkB p65 translocation, primary screen, imaging, HUVEC, MLSMR starter and 10KST1 sets (AID 438;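 active = inhibition above 20% together with a positive visual image hit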;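 also: compound added about 3h40 before a 20 min TNFalpha stimulation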;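 as to inhibition: signal is the nuclear over cytoplasmic p65 intensity ratio per well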). The conditions noted are these: HUVEC TNFa-induced p65 nuclear translocation; cell count: measured here: nuclei count (cytotoxicity indicator), at 2.08 µM; inhibition: at 2 µM, stronger effect = higher value, 0% TNFa-plus-vehicle, 100% no-TNFa wells.
A short description of assay [2]: reduction of polyQ htt aggregates in cells – imaging, exon1htt(103Q)mCFP cells, high-content imaging, primary screen (AID 483;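 active = visual image review flags a hit and inhibition of aggregation exceeds 20%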;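 also: compound exposure lasted 3 days before fixation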;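 as to nuclei count: percent of the per-plate median nuclei count of sample wells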). To be noted: exon1htt(103Q)mCFP cell line, aggregate imaging, at 2 µM; inhibition of aggregation: stronger effect = higher value; nuclei count: measured here: cell count, toxicity.
The nature of assay [3]: endothelial E-selectin expression blockers – imaging, HUVEC, immunofluorescence, MLSMR starter and 10KST1 sets, primary screen (AID 487;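 active = visually confirmed hit in the image check and inhibition above 20%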;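 as to inhibition: signal is fraction of cell area covered by stained E-selectin grains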;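 as to nuclei count: 100% = median nuclei count of all wells on the same plate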). To be noted: HUVEC TNFalpha-induced E-selectin immunofluorescence imaging, at 2 µM; inhibition: stronger effect = higher value; nuclei count: measured here: cell number, toxicity.
In assay [4] the target is Voltage-gated potassium channel subunit beta-2 (Rattus norvegicus) (UniProt P62483). Nature of the assay: inhibitors of rat Kvbeta2 reductase activity – biochemical, NADPH fluorescence, primary screen (AID 622;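 active = fluorescence slope higher than the sample average by over 3 SD, cut at about -0.22 in these data, passing the limit was not always enough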;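 also: slope of raw intensity against log time taken from 70 to 1610 s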). To be noted: recombinant KvBeta, 4-cyanobenzaldehyde reduction, at 10 µM, stronger effect = higher value.
Assay [5] has the same target. Nature of the assay: enhancers of rat Kvbeta2 NADPH turnover – biochemical, NADPH fluorescence, primary screen (AID 623;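 active = NADPH fluorescence slope more negative than the mean of all samples by about 3 SD, 99.7% confidence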;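 also: fluorescence intensity change per second fitted from 20 to 320 s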). The conditions noted are these: Recombinant KvBeta, NADPH fluorescence decrease slope, 10 min; at 10 µM; stronger effect = lower value.
Assay [6] addresses Alpha-2C adrenergic receptor (Homo sapiens) (UniProt P18825). Nature of the assay: compounds altering alpha2C-coupled GIRK flux – cell-based, HEK293 alpha2C/GIRK1/2, thallium flux, primary screen (AID 624).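 Also: slope of fluorescence ratio to pre-addition baseline per second over 15 to 24 s.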 To be noted: thallium flux BTC fluorescence, at 10 µM, actives lie on both sides.
Assay [7] in a line: blockers of RIG-like receptor reporter activation – cell-based, Sendai virus stimulus, luciferase, 10K MLSCN set, TLR/RLR signaling modifier project, primary screen (AID 602276;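 active = inhibition at or above 50% at 10 µM; inactive = inhibition below 50%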;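 also: firefly luciferase from ISG56 promoter only with Renilla not read in this screen; 0% = Sendai virus plus DMSO and 100% = medium plus DMSO without virus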). The conditions noted are these: HEK293 RL24 IRF3 luciferase reporter, at 10 µM, stronger effect = higher value. In general terms: A reporter such as luciferase makes a cellular process visible.
Assay [8] in a line: TLR3 IRF3 reporter activation blockers – cell-based, poly I:C stimulus, luciferase, 10K MLSCN set, primary screen (AID 602277;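 active = inhibition of the reporter signal at or above 50%; inactive = inhibition below 50%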). The conditions noted are these: HEK293-TLR3 RL24 IRF3 luciferase reporter, at 10 µM, stronger effect = higher value.

For orientation: inhibition means the drop in the measured response relative to a control, in per cent.

Active and inactive are the calls of the source.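 The calls were made as follows, unless noted: active = fluorescence slope after compound addition differing from the mean of all screened samples at 99.7% confidence, in either direction; inactive = the rest.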

Chain of Alpha-2C adrenergic receptor (Homo sapiens) (P18825 whole entry, looked up): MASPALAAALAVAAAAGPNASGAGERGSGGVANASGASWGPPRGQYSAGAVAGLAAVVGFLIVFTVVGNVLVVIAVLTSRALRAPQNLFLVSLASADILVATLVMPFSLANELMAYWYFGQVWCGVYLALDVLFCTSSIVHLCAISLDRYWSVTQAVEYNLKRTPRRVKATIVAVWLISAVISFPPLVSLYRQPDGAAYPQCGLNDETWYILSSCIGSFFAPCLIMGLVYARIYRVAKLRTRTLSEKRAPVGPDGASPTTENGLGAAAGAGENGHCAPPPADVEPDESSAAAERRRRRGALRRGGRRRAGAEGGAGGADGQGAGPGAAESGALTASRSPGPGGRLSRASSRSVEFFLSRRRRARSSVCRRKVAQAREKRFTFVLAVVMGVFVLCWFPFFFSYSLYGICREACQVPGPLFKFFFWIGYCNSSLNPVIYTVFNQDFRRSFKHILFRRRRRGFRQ
Chain of Voltage-gated potassium channel subunit beta-2 (Rattus norvegicus) (P62483 whole entry, looked up): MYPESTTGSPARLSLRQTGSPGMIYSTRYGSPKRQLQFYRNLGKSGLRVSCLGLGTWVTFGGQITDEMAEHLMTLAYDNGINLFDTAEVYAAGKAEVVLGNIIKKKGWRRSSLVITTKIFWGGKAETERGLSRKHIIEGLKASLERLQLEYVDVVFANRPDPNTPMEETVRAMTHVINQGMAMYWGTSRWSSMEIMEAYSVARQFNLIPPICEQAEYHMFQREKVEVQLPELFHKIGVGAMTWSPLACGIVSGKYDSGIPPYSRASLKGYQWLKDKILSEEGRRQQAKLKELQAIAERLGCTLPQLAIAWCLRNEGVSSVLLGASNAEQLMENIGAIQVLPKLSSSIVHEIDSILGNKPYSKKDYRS

With `Oc1ccccc1-c1nnc(COc2ccc(Cl)cc2Cl)o1`, the cell count in assay [1] amounted to 766. Also, the inhibition was -8.5% (inactive) in assay [1], -23.4% (inactive) in assay [3], -0.185% (inactive) in assay [7] and -1.08% (inactive) in assay [8]. Further, in assay [2], the inhibition of aggregation was -1.7% (inactive). In addition, the nuclei count in assay [2] was 127%; in assay [3] it was 113%. Moreover, in assay [4], the fluorescence slope was -0.54 (inactive). Moreover, the NADPH fluorescence slope in assay [5] is -2.9e-05 (inactive). In addition, in assay [6], the slope was 0.00718 (inactive).
Take `C=CCOc1nc2c(c(=O)n(C)c(=O)n2C)n1C`: in assay [1], the cell count stood at 339. Further, the inhibition in assay [1] was 1% (inactive); in assay [3] it was 0.3% (inactive); in assay [7] it was 6.05% (inactive); in assay [8], 34.1% (inactive). The inhibition of aggregation in assay [2] is -1.3% (inactive). For the same compound, the results for the nuclei count in assay [2] and in assay [3] were 113% and 119%, respectively. In assay [4], the fluorescence slope is -0.444 (inactive). In assay [5], the NADPH fluorescence slope is -4.9e-05 (inactive). In assay [6], the slope is 0.00278 (inactive).
Turning to `Cc1cccc(NS(=O)(=O)c2cc(C(=O)OCC(=O)Nc3cc(C)on3)ccc2C)c1`, the cell count in assay [1] was determined as 427. For the same compound, the inhibition in assay [1] is 7.9% (inactive); in assay [7], 25.1% (inactive); in assay [8], 2.98% (inactive). The inhibition of aggregation in assay [2] was 3.7% (inactive). Besides, the nuclei count in assay [2] is 99.6%; in assay [3], 125%. Also, the fluorescence slope in assay [4] is -0.498 (inactive). In addition, the NADPH fluorescence slope in assay [5] was -3.2e-05 (inactive). For the same compound, the slope in assay [6] is 0.00536 (inactive).
Consider `CNS(=O)(=O)c1cccc(C(=O)OCC(=O)c2cc(C)n(-c3ccc4c(c3)OCO4)c2C)c1`, for which the cell count in assay [1] was found to be 406. Besides, the values for the inhibition in assay [1], in assay [7] and in assay [8] were 2.5% (inactive), -1.89% (inactive) and 10.6% (inactive), respectively. For the same compound, in assay [2], the inhibition of aggregation was -7.6% (inactive). The nuclei count in assay [2] came out at 97.3%; in assay [3], 156%. In assay [4], the fluorescence slope is -0.436 (inactive). For the same compound, the NADPH fluorescence slope in assay [5] was -4.7e-05 (inactive). For the same compound, the slope in assay [6] was 0.0143 (active).
Regarding `Cc1onc(-c2ccccc2)c1C(=O)Nc1sc2c(c1C(N)=O)CCC2`, in assay [1], the cell count came out at 404. Moreover, the results for the inhibition in assay [1], in assay [7] and in assay [8] were 4.8% (inactive), 8.08% (inactive) and -31.8% (inactive), respectively. Also, the inhibition of aggregation in assay [2] is -0.6% (inactive). For the same compound, the nuclei count in assay [2] was 107%; in assay [3], 139%. Moreover, in assay [4], the fluorescence slope is -0.282 (inactive). Besides, in assay [5], the NADPH fluorescence slope was -1.9e-05 (inactive). Further, in assay [6], the slope was 0.00375 (inactive).
In the case of `CCC1CCc2c(sc3ncnc(N4CCOCC4)c23)C1` (stereo not drawn), the cell count in assay [1] turned out to be 588. For the same compound, the inhibition was -4.4% (inactive) in assay [1], -4% (inactive) in assay [3], -6.27% (inactive) in assay [7] and 13.8% (inactive) in assay [8]. Also, the inhibition of aggregation in assay [2] is -3.1% (inactive). Moreover, the nuclei count is 25.7% in assay [2] and 114% in assay [3]. Moreover, the fluorescence slope in assay [4] is -0.469 (inactive). The NADPH fluorescence slope in assay [5] was -4.6e-05 (inactive). The slope in assay [6] is 0.00589 (inactive).
With `COc1ccc(N2CCN(C(=O)COc3ccc4ccccc4c3)CC2)cc1`, in assay [1], the cell count came out at 737. Besides, the inhibition was 7.3% (inactive) in assay [1], -29.6% (inactive) in assay [3], 4.32% (inactive) in assay [7] and 10.9% (inactive) in assay [8]. In addition, the inhibition of aggregation in assay [2] was 7.5% (inactive). The results for the nuclei count in assay [2] and in assay [3] were 93.8% and 111%, respectively. In assay [4], the fluorescence slope was -0.468 (inactive). For the same compound, the NADPH fluorescence slope in assay [5] was -5.8e-05 (inactive). Besides, the slope in assay [6] was 0.00617 (inactive).
Turning to `O=C(Nc1ccc2c(c1)OCCO2)C1CCCN1S(=O)(=O)c1cccc2cccnc12` (stereo not drawn), the cell count in assay [1] stood at 743. In addition, the inhibition in assay [1] was 4.4% (inactive); in assay [3], -42.2% (inactive); in assay [7] it was 3.98% (inactive); in assay [8], 22.9% (inactive). For the same compound, the inhibition of aggregation in assay [2] is 4.5% (inactive). In addition, the nuclei count in assay [2] came out at 128%; in assay [3] it was 106%. Further, the fluorescence slope in assay [4] is -0.537 (inactive). Further, the NADPH fluorescence slope in assay [5] is -4.4e-05 (inactive). In addition, in assay [6], the slope was 0.00567 (inactive).
For `CC1(C)C(=O)Nc2ccccc2N1C(=O)COC(=O)Cn1cnc2ccccc2c1=O`, the cell count in assay [1] is 465. Besides, the inhibition in assay [1] was 2.5% (inactive); in assay [3], -67.7% (inactive); in assay [7], 7.38% (inactive); in assay [8], 20.1% (inactive). The inhibition of aggregation in assay [2] was -1.8% (inactive). The nuclei count stood at 107% in assay [2] and 116% in assay [3]. Further, the fluorescence slope in assay [4] was -0.364 (inactive). Besides, in assay [5], the NADPH fluorescence slope was -1.3e-05 (inactive). Besides, in assay [6], the slope was 0.00422 (inactive).
Regarding `CN(Cc1ccccc1)C(=O)c1ccc2c(c1)OCO2`, the cell count in assay [1] came out at 414. For the same compound, the inhibition in assay [1] is 10.6% (inactive); in assay [7], 2.22% (inactive); in assay [8] it was -20.3% (inactive). Besides, the inhibition of aggregation in assay [2] was -8.8% (inactive). Besides, the nuclei count in assay [2] came out at 108%; in assay [3], 156%. Moreover, in assay [4], the fluorescence slope is -0.595 (inactive). In assay [5], the NADPH fluorescence slope was -2e-05 (inactive). Further, in assay [6], the slope was 0.0038 (inactive).
As to `Cn1c(SCc2c(F)cccc2Cl)nnc1-c1cccs1`, in assay [1], the cell count came out at 662. The inhibition in assay [1] is 9.6% (inactive); in assay [3], -9.9% (inactive); in assay [7] it was -93.7% (inactive); in assay [8] it was -167% (inactive). Further, the inhibition of aggregation in assay [2] was -11.9% (inactive). Further, the nuclei count was found to be 25.4% in assay [2] and 115% in assay [3]. In addition, the fluorescence slope in assay [4] is -0.445 (inactive). Besides, the NADPH fluorescence slope in assay [5] was -2.8e-05 (inactive). The slope in assay [6] is 0.00484 (inactive).
As to `Cc1nc2ncnn2c(N2CCC(C(=O)NC3CCCC3)CC2)c1Cc1ccccc1`, in assay [1], the cell count was 400. Also, the inhibition is 2.7% (inactive) in assay [1], -87.8% (inactive) in assay [3], 5.2% (inactive) in assay [7] and 25.7% (inactive) in assay [8]. Besides, the inhibition of aggregation in assay [2] was -20.2% (inactive). In addition, the nuclei count in assay [2] is 116%; in assay [3], 117%. In addition, in assay [4], the fluorescence slope is -0.463 (inactive). In assay [5], the NADPH fluorescence slope is -0.000271 (inactive). For the same compound, the slope in assay [6] is 0.00426 (inactive).
